Inconclusive results are not listed. A call without a number means that no potency is given here. The source made the active and inactive calls. Unless noted, calls follow the shape of the dose curve; as a rule, active = well fitted curve in the direction sought with a large enough effect in the repeat runs; inconclusive = weak or mixed curves; inactive = no such curve, though single readings can be large; an effect the other way counts as inactive or inconclusive.
Assays:
[1] = qHTS assay to identify aromatase inhibitors - cell viability counter screen (AID 743084);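 also: cells stimulated with testosterone during compound exposure; nearly all actives have a fitted effect of over 55% in size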
[2] = target: Aryl hydrocarbon receptor (Homo sapiens) (UniProt P35869); assay: qHTS assay to identify small molecule that activate the aryl hydrocarbon receptor (AhR) signaling pathway (AID 743085); also: nearly all actives have a fitted effect of over 15% in size; also: potency is read from the fitted curve at half-maximal effect;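 as to activation: HG2L7.5c1 human HepG2 liver cells with stably integrated DRE-driven firefly reporter; series mostly up to about 70 µM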
Aryl hydrocarbon receptor (Homo sapiens), sequence (P35869 whole entry, looked up): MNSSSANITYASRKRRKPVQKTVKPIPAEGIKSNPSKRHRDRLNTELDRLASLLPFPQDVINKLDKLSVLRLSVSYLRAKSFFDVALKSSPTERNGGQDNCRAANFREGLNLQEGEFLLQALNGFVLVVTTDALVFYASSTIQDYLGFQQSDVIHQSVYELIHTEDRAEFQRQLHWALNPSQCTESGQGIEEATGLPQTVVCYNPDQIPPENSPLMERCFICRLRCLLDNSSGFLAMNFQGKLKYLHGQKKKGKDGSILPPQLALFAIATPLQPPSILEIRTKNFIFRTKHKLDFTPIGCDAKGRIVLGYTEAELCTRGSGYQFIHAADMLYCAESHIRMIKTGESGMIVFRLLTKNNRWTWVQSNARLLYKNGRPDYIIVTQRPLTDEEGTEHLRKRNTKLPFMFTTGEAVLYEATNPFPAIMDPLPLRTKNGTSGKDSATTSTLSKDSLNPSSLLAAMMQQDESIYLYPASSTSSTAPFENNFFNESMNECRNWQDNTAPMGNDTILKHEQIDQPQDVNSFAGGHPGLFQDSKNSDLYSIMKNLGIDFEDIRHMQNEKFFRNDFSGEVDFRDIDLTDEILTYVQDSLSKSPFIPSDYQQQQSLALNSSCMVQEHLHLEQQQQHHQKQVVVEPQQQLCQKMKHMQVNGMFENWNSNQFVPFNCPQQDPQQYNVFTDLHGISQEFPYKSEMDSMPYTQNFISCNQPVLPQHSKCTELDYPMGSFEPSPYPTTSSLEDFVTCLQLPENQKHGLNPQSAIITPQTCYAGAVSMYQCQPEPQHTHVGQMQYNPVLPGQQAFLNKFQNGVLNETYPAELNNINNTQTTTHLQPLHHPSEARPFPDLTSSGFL
In short: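 Steps: seed HepG2-AhR-luc cells; allow 5 h at 37C; pin-transfer test compound or vehicle; incubate 24 h at 37C; add viability dye (30 min, 37C) and read fluorescence; add luciferase substrate (30 min, RT) and read luminescence.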

[3] = qHTS assay to identify small molecule that activate the aryl hydrocarbon receptor (AhR) signaling pathway - cell viability counter screen (AID 743086);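 also: HepG2 liver cells carrying the AhR DRE luciferase reporter; series mostly up to about 70 µM; nearly all actives have a fitted effect of over 45% in size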
In short: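 Cytotoxicity counter screen: CellTiter-Fluor signal (30 min, 37 C) in 4000 HepG2 cells/well carrying the DRE-luciferase reporter, following 24 h compound exposure at 37 C.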

[4] = target: Peroxisome proliferator-activated receptor gamma (Homo sapiens) (UniProt P37231); assay: qHTS assay to identify small molecule agonists of the peroxisome proliferator-activated receptor gamma (PPARg) signaling pathway (AID 743094; active = well fitted activation curve with a large enough effect in the signal ratio in the repeat runs, not every such curve was filed as active; the % refers to the signal ratio)
Peroxisome proliferator-activated receptor gamma (Homo sapiens), sequence (P37231 whole entry, looked up): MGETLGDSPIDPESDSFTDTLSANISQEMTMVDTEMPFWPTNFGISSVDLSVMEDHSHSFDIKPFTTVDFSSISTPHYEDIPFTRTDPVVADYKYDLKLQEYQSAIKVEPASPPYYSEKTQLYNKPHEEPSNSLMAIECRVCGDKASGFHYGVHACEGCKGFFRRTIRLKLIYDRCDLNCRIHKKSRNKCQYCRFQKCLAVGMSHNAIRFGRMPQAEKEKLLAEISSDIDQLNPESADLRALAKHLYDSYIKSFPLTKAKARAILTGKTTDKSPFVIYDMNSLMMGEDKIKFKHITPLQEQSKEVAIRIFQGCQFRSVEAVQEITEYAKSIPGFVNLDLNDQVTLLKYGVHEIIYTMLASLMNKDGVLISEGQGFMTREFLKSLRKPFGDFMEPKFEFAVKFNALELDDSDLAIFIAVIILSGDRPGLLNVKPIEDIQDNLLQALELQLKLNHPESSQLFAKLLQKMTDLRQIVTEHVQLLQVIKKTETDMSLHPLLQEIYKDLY
In short: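 HEK293H PPARg-bla cells, 5 h settle at 37C/5% CO2; compound (DMSO) 17 h, 37C; B/G FRET substrate 1 h RT; fluorescence intensity read-out. qHTS format.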

[5] = target: Peroxisome proliferator-activated receptor gamma (Homo sapiens) (UniProt P37231); assay: qHTS assay to identify small molecule antagonists of the peroxisome proliferator-activated receptor gamma (PPARg) signaling pathway (AID 743191; calls by dose curve; also: series mostly up to about 63 µM; nearly all actives have a fitted effect of over 30% in size)
In short: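 Beta-lactamase reporter under UAS control in HEK293H PPARg-bla cells; compound treatment 17 h at 37C. Read-out: fluorescence intensity after 1 h room-temperature incubation with LiveBLAzer B/G FRET substrate.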

[6] = qHTS assay to identify small molecule antagonists of the peroxisome proliferator-activated receptor gamma (PPARg) signaling pathway - cell viability counter screen (AID 743194); also: nearly all actives have a fitted effect of over 55% in size
In short: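 Viability was measured as CellTiter-Glo luminescence in GeneBLAzer PPARg UAS-bla HEK293H cells. These cells had been exposed 17 h at 37 C to compounds together with rosiglitazone at 50 nM final, with the beta-lactamase readout taken in the same wells.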

[7] = qHTS assay for small molecule agonists of the antioxidant response element (ARE) signaling pathway (AID 743202; active = well fitted activation curve with a large enough effect in the signal ratio in the repeat runs, not every such curve was filed as active; the % refers to the signal ratio)
In short: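 Beta-lactamase reporter activity, read as fluorescence intensity, reflects ARE/Nrf2 pathway induction in HepG2 cells after 16 h compound exposure at 37 C; substrate loading was 2 h at room temperature.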

[8] = qHTS assay for small molecule agonists of the antioxidant response element (ARE) signaling pathway - cell viability counter screen (AID 743203; calls by dose curve; also: nearly all actives have a fitted effect of over 55% in size)
In short: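 Luminescence read-out (CellTiter-Glo, 30 min at room temperature) measured cell viability in the same wells as the ARE beta-lactamase reporter. HepG2 ARE-bla cells were treated with compounds for 16 hrs at 37C/5% CO2.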

[9] = qHTS assay for small molecule activators of the heat shock response signaling pathway - cell viability counter screen (AID 743209); also: nearly all actives have a fitted effect of over 50% in size
In short: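 HSE-bla HeLa; 1500 cells/well; overnight 37 C, 5% CO2; compound 5 h 37 C; LiveBLAzer B/G substrate 2.5 h RT; CellTiter-Glo 30 min RT; luminescence.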

[10] = qHTS assay for small molecule activators of the heat shock response signaling pathway (AID 743210; active = well fitted activation curve with a large enough effect in the signal ratio in the repeat runs, with a control signal flat, not every such curve was filed as active; the % refers to the signal ratio;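 also: HeLa cells with beta-lactamase reporter driven by heat shock elements; series mostly up to about 63 µM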)
In short: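 Fluorescence from a cleaved B/G FRET substrate (2.5 h, room temp) reports HSE-driven beta-lactamase in HeLa cells treated 5 h at 37 C with DMSO-dissolved compounds.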

SMILES	Potency [1]	Potency [2]	Potency [3]	outcome [4]	Potency [5]	Potency [6]	Potency [7]	Potency [8]	Potency [9]	Potency [10]
CCCCCCOC(=O)CCCCC	inactive	inactive	inactive	inactive	inactive	inactive	inactive	inactive	inactive	
O=C(c1ccccc1)C1CCC1	inactive	inactive	inactive	inactive	inactive	inactive	inactive	inactive	inactive	
CC(=O)OCC1=C(C(=O)O)N2C(=O)[C@@H](NC(=O)CSc3ccncc3)[C@H]2SC1	inactive	inactive	inactive	inactive	inactive	inactive		inactive	inactive	inactive
Cc1ccc(Cl)cc1N	inactive	inactive	inactive	inactive	inactive	inactive	inactive	inactive	inactive	inactive
CC(C)(C)C1(CCc2ccc(Cl)cc2)CO1 (stereo unspecified)	inactive	inactive	inactive	inactive	inactive	inactive	inactive	inactive	inactive	
O=C1CC[C@@H](C(=O)O)N1	inactive	inactive	inactive	inactive	inactive	inactive	inactive	inactive	inactive	
C[C@@H]1C[C@H]2[C@@H]3CCC4=CC(=O)C=C[C@]4(C)[C@@]3(F)[C@@H](O)C[C@]2(C)[C@@]1(O)C(=O)COP(=O)(O)O	inactive	inactive	inactive	inactive	inactive	inactive	inactive	inactive	inactive	inactive
CC(C)N=C=NC(C)C	inactive	inactive	inactive	inactive	inactive	inactive	inactive	inactive	inactive	inactive
CCN(CC)C(=O)N1CCN(C)CC1	inactive	inactive	inactive	inactive	inactive	inactive	inactive	inactive		inactive
CCC(C)(C)C(=O)O	inactive	inactive	inactive	inactive	inactive	inactive	inactive	inactive	inactive	inactive
C=CC(=O)O	inactive	inactive	inactive	inactive	inactive	inactive		inactive	inactive	
CC(C)COC(=O)c1ccc(O)cc1	inactive	inactive	inactive	inactive	inactive	inactive		inactive	inactive	inactive
CC(C)COC(=O)COc1cc(Cl)c(Cl)cc1Cl	inactive	inactive	inactive	inactive	inactive	inactive		inactive	inactive	inactive
CC(C)c1ccc(C(=O)N=C(N)N)cc1S(C)(=O)=O	inactive	inactive	inactive	inactive	inactive	inactive	inactive	inactive	inactive	
CC1CCc2nccnc21 (stereo unspecified)	inactive	inactive	inactive	inactive		inactive	inactive	inactive	inactive	inactive
O=C(C(=O)c1ccco1)c1ccco1	inactive	inactive	inactive	inactive	inactive				inactive	inactive
O=C(O)c1ccc(O)cc1O	inactive	inactive	inactive	inactive		inactive	inactive	inactive	inactive	inactive
CC(O)Cn1cnc2c1c(=O)n(C)c(=O)n2C (stereo unspecified)	inactive	inactive	inactive	inactive		inactive	inactive	inactive	inactive	inactive
Cc1ccc2c(c1)CCCN2	inactive	61.1 µM (active)	inactive	inactive		inactive	inactive	inactive	inactive	inactive
O=C(O)CCC(=O)OC[C@@H](NC(=O)C(Cl)Cl)[C@H](O)c1ccc([N+](=O)[O-])cc1	inactive	inactive	inactive	inactive		inactive	inactive	inactive	inactive	
CC(C)C(O)C(C)(C)CO (stereo unspecified)	inactive	inactive	inactive	inactive		inactive	inactive	inactive	inactive	
CC(C)c1ccc(C#N)cc1	inactive	inactive	inactive	inactive		inactive	inactive	inactive	inactive	
Cc1cccc2sc(N)nc12	inactive	27.6 µM (active)	inactive	inactive		inactive				
COc1cc(S(=O)(=O)Nc2ccccc2)c(OC)cc1N	inactive	inactive	inactive	inactive	inactive	inactive			inactive	inactive
O=CNNC=O	inactive	inactive	inactive	inactive		inactive	inactive	inactive		
